Records with an inconclusive call do not appear. The source made the active and inactive calls. Calls come from the whole dose curve; as a rule, active = well fitted curve in the direction sought with a large enough effect; inconclusive = small, poorly fitted or top-dose-only effect, or another doubt; inactive = no such curve, though single readings can be large; an effect the other way counts as inactive or inconclusive.
What was measured:
[1] = system: CRL-7250; assay: Cytotoxic Profiling of Annotated Libraries Using Quantitative High-Throughput Screening (AID 1296008); conditions: Five cell lines viability, CellTiter-Glo ATP luminescence, 48-72 h; max response: stronger effect = lower value; note: nearly all actives have a fitted effect of over 60% in size; for max response: % is set by controls: 0 for no effect and ±100 for the full control effect
Summary of the method: (§1)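 Compounds were pin-transferred onto cells and incubated 48 or 72 hr at 37 degree Celsius, 95% humidity. CellTiter-Glo was added, plates sat 10 min at room temperature, then ATP-coupled luminescence was imaged as the viability read-out.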

[2] = system: HEK293; assay: as above; conditions: Five cell lines viability, CellTiter-Glo ATP luminescence, 48-72 h; max response: stronger effect = lower value
Summary of the method: as §1

[3] = system: HaCat; assay: as above; conditions: Five cell lines viability, CellTiter-Glo ATP luminescence, 48-72 h; max response: stronger effect = lower value
Summary of the method: as §1

[4] = system: KB-3-1; assay: as above; conditions: Five cell lines viability, CellTiter-Glo ATP luminescence, 48-72 h; max response: stronger effect = lower value
Summary of the method: as §1

[5] = system: NIH3T3; assay: as above; conditions: Five cell lines viability, CellTiter-Glo ATP luminescence, 48-72 h; max response: stronger effect = lower value
Summary of the method: as §1

[6] = system: HACAT; assay: qHTS assay to identify novel small-molecules to repurpose for Merkel cell carcinoma treatment (AID 1296009); conditions: MCC and control cell lines, CellTiter-Glo viability, 72 h; at 44.8 µM (top of the series) unless noted; note: nearly all actives have a fitted effect of over 60% in size
Summary of the method: (§2)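 Viability readout: ATP luminescence (CellTiter-Glo) after 72 hr drug exposure at 37 degree celsius. Dose-response format was 8 points for NPC and 11 points for MIPE; data normalized to in-plate controls.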

[7] = system: NIH3T3; assay: as above; conditions: MCC and control cell lines, CellTiter-Glo viability, 72 h; at 44.8 µM (top of the series) unless noted
Summary of the method: as §2

[8] = system: C33A; assay: Primary qHTS to identify gynecologic anti-cancer compounds using libraries of approved drugs and bioactive compounds (AID 1345084); conditions: Gynecologic cancer cell panel viability, ATPlite luminescence, 48 h; series mostly up to 57.5 µM; note: % is set by controls: 0 for no effect and ±100 for the full control effect; nearly all actives have a fitted effect of over 55% in size
Summary of the method: (§3)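 Measured: luminescence after ATPlite addition (15 min, RT). Exposure: 48 h, 37 C, 5% CO2.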

[9] = system: CASKI; assay: as above; conditions: Gynecologic cancer cell panel viability, ATPlite luminescence, 48 h; series mostly up to 57.5 µM
Summary of the method: as §3

[10] = system: Es-2; assay: as above; conditions: Gynecologic cancer cell panel viability, ATPlite luminescence, 48 h; series mostly up to 57.5 µM
Summary of the method: as §3

[11] = system: HeLa; assay: as above; conditions: Gynecologic cancer cell panel viability, ATPlite luminescence, 48 h; series mostly up to 57.5 µM
Summary of the method: as §3

[12] = system: Hek293T; assay: as above; conditions: Gynecologic cancer cell panel viability, ATPlite luminescence, 48 h, control line for the selectivity index; series mostly up to 57.5 µM
Summary of the method: as §3

[13] = system: OV90; assay: as above; conditions: Gynecologic cancer cell panel viability, ATPlite luminescence, 48 h; series mostly up to 57.5 µM
Summary of the method: as §3

[14] = system: CAOV3; assay: as above; conditions: Gynecologic cancer cell panel viability, ATPlite luminescence, 48 h; series mostly up to 57.5 µM
Summary of the method: as §3

[15] = system: JEG-3; assay: as above; conditions: Gynecologic cancer cell panel viability, ATPlite luminescence, 48 h; series mostly up to 57.5 µM
Summary of the method: as §3

C[C@H]1CC[C@H]2[C@@H](C=C[C@@](C)(O)[C@]2(C)C(=O)CCO)C1
inactive: outcome [1] | max response [2] 4.9% | outcome [3] | max response [4] 5.8% | outcome [5] | outcome [6] | outcome [7] | Potency [8] | outcome [9] | Potency [10] | Potency [11] | Potency [12] | Potency [13]

COc1ccc(C(=O)OC2C3C=COC(OC4OC(CO)C(O)C(O)C4O)C3C3(CO)OC23)cc1OC (stereo unspecified)
inactive: max response [1] -2.32% | max response [2] 1.41% | outcome [3] | max response [4] 3.28% | max response [5] -4.72% | outcome [6] inactive [at 17.4 µM] | Potency [8] | Potency [14] | outcome [9] | Potency [10] | Potency [11] | Potency [12] | Potency [15] | Potency [13]

CC(=O)/C=C/[C@H]1[C@](C)(O)[C@@H](O)[C@H](O)C2C(C)(C)CCC[C@@]21C (stereo partly specified)
inactive: max response [1] -11.3% | max response [2] -5.03% | outcome [3] | max response [4] -3.39% | outcome [5] | outcome [6] | outcome [7] | Potency [14] | Potency [10] | Potency [13]

O=C(O)CC(CCc1ccccc1)OC1OC(CO)C(O)C(O)C1O (stereo unspecified)
inactive: max response [1] -6.12% | max response [2] -5.21% | outcome [3] | outcome [4] | outcome [5] | outcome [6] | outcome [7] | Potency [8] | outcome [9] | Potency [10] | Potency [11] | Potency [15] | Potency [13]

N[C@@H](CCNCc1ccc(Cl)cc1)C(=O)N1CCCCC1
inactive: outcome [1] | max response [2] 2.57% | outcome [3] | max response [4] 7.85% | max response [5] -2.5% | outcome [6] | Potency [8] | Potency [14] | outcome [9] | Potency [10] | Potency [11] | Potency [12] | Potency [15] | Potency [13]

CC(NC(=O)[C@H](Cc1ccccc1)NC(=O)OCc1ccccc1)C(=O)CF (stereo partly specified)
inactive: outcome [1] | max response [2] -1.18% | outcome [3] | outcome [4] | max response [5] 2.43% | outcome [6] | Potency [8] | Potency [14] | outcome [9] | Potency [10] | Potency [11] | Potency [12] | Potency [15] | Potency [13]

COc1ccc(Oc2c(Cl)cnn(C3c4ccccc4-c4ccccc43)c2=O)cc1
inactive: max response [1] -3.95% | max response [2] -2.77% | outcome [3] | max response [4] -2.29% | outcome [5] | outcome [6] | outcome [7] | Potency [8] | outcome [9] | Potency [10] | Potency [11] | Potency [12] | Potency [15] | Potency [13]

CCNC(=O)C1CC(F)(c2ccc(CN3CCCC3)c(F)c2)C1 (stereo unspecified)
inactive: outcome [1] | max response [2] -0.849% | outcome [3] | max response [4] 3.84% | outcome [5] | outcome [6] | outcome [7] | Potency [8] | outcome [9] | Potency [10] | Potency [11] | Potency [12] | Potency [15] | Potency [13]

— PubChem BioAssay (NCATS)
